# In the supplement of paper PMC12282887:
# ± gives the standard deviation of the averaged measurements.
# Key:
# Assay in all cases: promoter activity interaction Z-score (Lux/OD deviation from empty-vector control); higher = stronger promoter induction by the compound
# [1] = system: E. coli BW25113 acrABp lux reporter
# How it was run: (§1)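 E. coli BW25113 luxCDABE reporter strains grew at 37°C in 40 µl LB Lennox in 384-well plates, with OD600 and luminescence read every 30 min for 12 h. After integration over 0–8 h for wild type or 1–9 h for deletion strains, wells under 10% of the median growth value were removed. Each score is the Z-transformed residual of growth-normalised luminescence fitted against a control.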
# [2] = system: E. coli BW25113 micFp lux reporter
# How it was run: as §1
# [3] = system: E. coli BW25113 ompFp lux reporter
# How it was run: as §1
# [4] = system: E. coli BW25113 robp lux reporter
# How it was run: as §1
# [5] = system: E. coli BW25113 soxSp lux reporter
# How it was run: as §1
# [6] = system: E. coli BW25113 tolCp lux reporter
# How it was run: as §1
# [7] = 0.056 µg/ml, genetic background: wild type
# [8] = 0.056 µg/ml, genetic background: ΔmarA
# [9] = 0.056 µg/ml, genetic background: Δrob
# [10] = 0.056 µg/ml, genetic background: ΔsoxS
# [11] = 0.11 µg/ml, genetic background: wild type
# [12] = 0.11 µg/ml, genetic background: ΔmarA
# [13] = 0.11 µg/ml, genetic background: Δrob
# [14] = 0.11 µg/ml, genetic background: ΔsoxS
# [15] = 0.22 µg/ml, genetic background: wild type
# [16] = 0.22 µg/ml, genetic background: ΔmarA
# [17] = 0.22 µg/ml, genetic background: Δrob
# [18] = 0.22 µg/ml, genetic background: ΔsoxS
# [19] = 0.44 µg/ml, genetic background: wild type
# [20] = 0.44 µg/ml, genetic background: ΔmarA
# [21] = 0.44 µg/ml, genetic background: Δrob
# [22] = 0.44 µg/ml, genetic background: ΔsoxS
smiles,measurement,setting,value
CN(C)[C@@H]1C(O)=C(C(N)=O)C(=O)[C@@]2(O)C(O)=C3C(=O)c4c(O)cccc4[C@@](C)(O)[C@H]3C[C@@H]12 [Tetracycline],promoter activity interaction Z-score,[1]; [7],0.26 ± 0.44
same,promoter activity interaction Z-score,[1]; [8],0.996 ± 0.81
same,promoter activity interaction Z-score,[1]; [9],-0.021 ± 0.06
same,promoter activity interaction Z-score,[1]; [10],-0.156 ± 0.057
same,promoter activity interaction Z-score,[1]; [11],0.439 ± 0.11
same,promoter activity interaction Z-score,[1]; [12],0.363 ± 1.1
same,promoter activity interaction Z-score,[1]; [13],0.655 ± 0.19
same,promoter activity interaction Z-score,[1]; [14],0.643 ± 0.026
same,promoter activity interaction Z-score,[1]; [15],1.07 ± 0.24
same,promoter activity interaction Z-score,[1]; [16],-0.35 ± 0.28
same,promoter activity interaction Z-score,[1]; [17],1.78 ± 0.42
same,promoter activity interaction Z-score,[1]; [18],1.59 ± 0.34
same,promoter activity interaction Z-score,[1]; [19],2.18 ± 0.16
same,promoter activity interaction Z-score,[1]; [20],-1.42 ± 0.33
same,promoter activity interaction Z-score,[1]; [21],5.96
same,promoter activity interaction Z-score,[1]; [22],-1.22
same,promoter activity interaction Z-score,[2]; [7],1.46 ± 0.49
same,promoter activity interaction Z-score,[2]; [8],0.0522 ± 0.015
same,promoter activity interaction Z-score,[2]; [9],-0.0785 ± 0.057
same,promoter activity interaction Z-score,[2]; [10],0.373 ± 0.06
same,promoter activity interaction Z-score,[2]; [11],2.61 ± 0.64
same,promoter activity interaction Z-score,[2]; [12],0.188 ± 0.14
same,promoter activity interaction Z-score,[2]; [13],0.177 ± 0.19
same,promoter activity interaction Z-score,[2]; [14],1.44 ± 0.23
same,promoter activity interaction Z-score,[2]; [15],3.37 ± 0.62
same,promoter activity interaction Z-score,[2]; [16],0.403 ± 0.2
same,promoter activity interaction Z-score,[2]; [17],0.131 ± 0.15
same,promoter activity interaction Z-score,[2]; [18],1.86 ± 0.2
same,promoter activity interaction Z-score,[2]; [19],0.313 ± 0.3
same,promoter activity interaction Z-score,[2]; [20],0.3 ± 0.28
same,promoter activity interaction Z-score,[2]; [21],-0.128 ± 0.088
same,promoter activity interaction Z-score,[2]; [22],-0.349 ± 0.37
same,promoter activity interaction Z-score,[3]; [7],1.85 ± 1.5
same,promoter activity interaction Z-score,[3]; [8],1.72 ± 1.3
same,promoter activity interaction Z-score,[3]; [9],1.96 ± 1.3
same,promoter activity interaction Z-score,[3]; [10],0.631 ± 0.11
same,promoter activity interaction Z-score,[3]; [11],2.68 ± 1
same,promoter activity interaction Z-score,[3]; [12],2.53 ± 0.79
same,promoter activity interaction Z-score,[3]; [13],2.36 ± 0.4
same,promoter activity interaction Z-score,[3]; [14],2.15 ± 1
same,promoter activity interaction Z-score,[3]; [15],1.98 ± 0.54
same,promoter activity interaction Z-score,[3]; [16],1.86 ± 0.28
same,promoter activity interaction Z-score,[3]; [17],1.26 ± 0.07
same,promoter activity interaction Z-score,[3]; [18],2.71 ± 0.19
same,promoter activity interaction Z-score,[3]; [19],-0.73 ± 0.18
same,promoter activity interaction Z-score,[3]; [20],-1.97 ± 1.1
same,promoter activity interaction Z-score,[3]; [22],-3.24
same,promoter activity interaction Z-score,[4]; [7],0.998 ± 1.4
same,promoter activity interaction Z-score,[4]; [8],0.179 ± 0.2
same,promoter activity interaction Z-score,[4]; [9],0.105 ± 0.73
same,promoter activity interaction Z-score,[4]; [10],-0.0139 ± 0.3
same,promoter activity interaction Z-score,[4]; [11],1.13 ± 0.42
same,promoter activity interaction Z-score,[4]; [12],-0.0571 ± 0.62
same,promoter activity interaction Z-score,[4]; [13],0.458 ± 0.4
same,promoter activity interaction Z-score,[4]; [14],0.51 ± 0.84
same,promoter activity interaction Z-score,[4]; [15],-0.261 ± 0.053
same,promoter activity interaction Z-score,[4]; [16],-0.985 ± 0.35
same,promoter activity interaction Z-score,[4]; [17],0.638 ± 0.37
same,promoter activity interaction Z-score,[4]; [18],0.945 ± 1.1
same,promoter activity interaction Z-score,[4]; [19],-1.59 ± 0.88
same,promoter activity interaction Z-score,[4]; [20],-2.19 ± 0.95
same,promoter activity interaction Z-score,[4]; [22],-2.66 ± 0.43
same,promoter activity interaction Z-score,[5]; [7],0.151 ± 0.19
same,promoter activity interaction Z-score,[5]; [8],0.0648 ± 0.063
same,promoter activity interaction Z-score,[5]; [9],-0.00055 ± 0.21
same,promoter activity interaction Z-score,[5]; [10],-0.162 ± 0.37
same,promoter activity interaction Z-score,[5]; [11],0.728 ± 0.037
same,promoter activity interaction Z-score,[5]; [12],0.346 ± 0.055
same,promoter activity interaction Z-score,[5]; [13],0.252 ± 0.33
same,promoter activity interaction Z-score,[5]; [14],0.493 ± 0.026
same,promoter activity interaction Z-score,[5]; [15],1.18 ± 0.3
same,promoter activity interaction Z-score,[5]; [16],0.609 ± 0.14
same,promoter activity interaction Z-score,[5]; [17],0.598 ± 0.38
same,promoter activity interaction Z-score,[5]; [18],1.26 ± 0.17
same,promoter activity interaction Z-score,[5]; [19],1.56 ± 0.18
same,promoter activity interaction Z-score,[5]; [20],1.47 ± 0.25
same,promoter activity interaction Z-score,[5]; [21],1.46 ± 1
same,promoter activity interaction Z-score,[5]; [22],0.966 ± 0.8
same,promoter activity interaction Z-score,[6]; [7],0.446 ± 0.25
same,promoter activity interaction Z-score,[6]; [8],0.201 ± 0.44
same,promoter activity interaction Z-score,[6]; [9],0.673 ± 1.5
same,promoter activity interaction Z-score,[6]; [10],-0.654 ± 0.27
same,promoter activity interaction Z-score,[6]; [11],1.04 ± 0.64
same,promoter activity interaction Z-score,[6]; [12],0.0643 ± 0.81
same,promoter activity interaction Z-score,[6]; [13],0.925 ± 0.084
same,promoter activity interaction Z-score,[6]; [14],-0.579 ± 0.46
same,promoter activity interaction Z-score,[6]; [15],1.19 ± 1.5
same,promoter activity interaction Z-score,[6]; [16],1.09 ± 0.74
same,promoter activity interaction Z-score,[6]; [17],1.09 ± 0.63
same,promoter activity interaction Z-score,[6]; [18],0.351 ± 1.5
same,promoter activity interaction Z-score,[6]; [19],-0.0424 ± 0.045
same,promoter activity interaction Z-score,[6]; [20],1.29 ± 2
same,promoter activity interaction Z-score,[6]; [21],1.15 ± 0.23
same,promoter activity interaction Z-score,[6]; [22],0.632 ± 1.4
